This is part of a sample that, as a whole, favours compounds with a hit. Of some 83,000 tested, about 20% had one in any assay.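 How to read the values: 0–100, growth inhibition (40 = 60% inhibited); 0, no net growth; -100 to 0, cell death (-40 = 40% of starting cells died; -100 = all dead).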 Values without a mark were called inactive. Activity calls are given as the source filed them. How the source made its calls: active means growth percent below 10; inactive means the rest.

The subject of this test is MDA-MB-231 breast. Briefly: NCI-60 one-dose screen, 48 h (100 = growth as untreated, 0 = no growth, -100 = all killed). The conditions noted are these: 10 µM unless noted.
As to `COc1cc2c(=O)n(C3CCCCCCC3)c3c4cc[nH]c4ncc3c2cc1OC`, the growth is 42.1%. Under `C1CCC([PH+](C2CCCCC2)C2CCCCC2[PH+](C2CCCCC2)C2CCCCC2)CC1.[Au].[CH-]1CCCCC1CC1CCCC[N-]1` (configuration not stated) stands -44.6% (active). With `CCCCN1CCCC[C@@H]1C(=O)N[C@H](C(=O)N(C)[C@H](C[C@@H](OC(C)=O)c1nc(C(=O)NC2CCC(C(=O)OC)CC2)cs1)C(C)C)C(C)C` (some centres not stated), the growth is 45.7%. On to `CS(=O)(=O)CCN1CC2CCCC(C2)C1`, for which the growth was 105%.

Turning to `COC(=O)[C@@H](C)C[C@H](Cc1ccccc1)NC(=O)c1nc([C@@H](C[C@H](C(C)C)N(C)C(=O)[C@@H](NC(=O)[C@H]2CCCCN2C)C(C)C)OC(C)=O)sc1C(C)C`, the growth was 2.67% (active). Under `C=CC[Se]C(=O)c1ccccc1OC(C)=O` stands -25.5% (active); under `CC(C)[C@@H]1NC(=O)[C@]2(C)CSC(=N2)c2csc(n2)CNC(=O)C[C@@H](/C=C/CCS)OC1=O`, 12%; under `Clc1cccc(Cl)c1Cl`, 117%. Under `O=C(CC1(O)C(=O)Nc2ccc(Cl)cc21)c1ccc(C(=O)NCC2CCC3(CC2)OOC2(CCCCC2)OO3)cc1` (configuration not stated) stands 16.8%; under `COc1ccc(C(O)(C(=O)O)c2ccc(OC)cc2)cc1`, 85.7%; under `CCn1c2ccccc2c2cc(C(=O)c3ccc(C)c4ccccc34)ccc21`, 26.4%. For `COC(=O)[C@]12CCC(C)(C)C[C@H]1[C@H]1C(=O)C[C@@H]3[C@@]4(C)C[C@@]5(CC(C)(C)[C@@H]4CC[C@@]3(C)[C@]1(C)CC2)OO[C@@](C)(C(F)(F)F)O5`, the growth is 94.8%.

As for `CC[C@]12C=CCN3CC[C@@]4(c5ccc(OC)cc5N(C)[C@H]4[C@@](O)(C(=O)OC)[C@@H]1OC(=O)CCCC[P+](c1ccccc1)(c1ccccc1)c1ccccc1)[C@@H]32`, the growth is -2.41% (active).

Consider `CCCCCCCCOC(=O)CCN1CC1`, for which the growth is 114%. Take `CC1[C@H](C)OC(=O)CC(O)CC(O)CC(O)CCC(O)C(O)C[C@]2(O)CC(O)C(C(=O)O)C(CC(OC3O[C@H](C)[C@@H](O)[C@H](N)[C@@H]3O)/C=C/C=C/C=C/C=C/CC/C=C/C=C/[C@H](C)[C@H]1O)O2` (some centres not stated): the growth is 92.9%. Under `c1cc2c(c3c1CCNC3)OCO2` stands 100%. With `Cc1ccc(N2COOC3(OOC2)C2CC4CC(C2)CC3C4)cc1`, the growth was 112%.

For the molecule `O=C(CC1(O)C(=O)N(Cc2ccccc2)c2ccc(Br)cc21)c1ccc(C(=O)NCC2CCC3(CC2)OOC2(CCCCC2)OO3)cc1` (configuration not stated), the growth is -73.9% (active).

Regarding `C[C@@H]1C[C@@]2(C)[C@@H](CC[C@@H]3[C@@H]2CC[C@]2(C)C(=O)CC[C@@H]32)CC1=O`, the growth was 103%.

As to `CCN(CC)c1ccc2c(c1)OC(N)=C(C#N)C2c1cc(OC)c2c(c1)OCO2` (configuration not stated), the growth is 4.28% (active). Under `O=P(Oc1ccc(Cl)cc1)(N1CC1)N1CC1` stands 106%. Under `O=[N+]([O-])c1cc(I)cc([N+](=O)[O-])c1` stands 95.7%; under `CC(=O)O[C@H](C[C@H](C(C)C)N(C)C(=O)[C@@H](NC(=O)[C@H]1CCCCN1C)C(C)(C)C)c1nc(C(=O)N[C@@H](Cc2ccccc2)C[C@H](C)C(=O)O)cs1`, 6.25% (active). On to `CC[C@H](C)[C@H](NC(=O)[C@H]1CCCCN1C)C(=O)N(C)[C@H](C[C@@H](O)c1nc(C(=O)N[C@@H](Cc2ccccc2)C[C@H](C)C(=O)O)cs1)C(C)C`, for which the growth is 95.2%.

On to `CN1CCC(O)(c2ccc(F)cc2)C(C(=O)c2ccc(F)cc2)C1` (configuration not stated), for which the growth is 104%. As for `O=C1NC(=O)C(=Cc2cccn2CCCCCn2c3ccccc3c(=O)c3ccccc32)C(=O)N1`, the growth was 116%. As to `COC(=O)[C@@H](C[C@H](Cc1ccccc1)NC(=O)c1csc([C@@H](C[C@H](C(C)C)N(C)C(=O)[C@@H](NC(=O)[C@H]2CCCCN2C)C(C)C)OC(C)=O)n1)NC(=O)OCc1ccccc1`, the growth is 18.6% [9.5 µM]. Regarding `CN(C)CCCOc1ccc2c(c1)c(C(=O)C(=O)NCCO)cn2Cc1ccccc1`, the growth is 104%.

Regarding `COc1cc(C=Nc2cc(Cl)cc(Cl)c2)ccc1N(CCCl)CCCl`, the growth was 65.5%. Under `CCOC(=O)N[C@H]1CCc2c(Br)c(OC)c(OC)c(OC)c2-c2ccc(SC)c(=O)cc21` stands -7.24% (active); under `C/C(CC(C)(C)N1CC1)=N\NC(=O)Nc1cccc2ccccc12`, 58.3%.

Regarding `C[C@]12CCc3sc(-c4ccccc4O)nc3C1=CC[C@@H]1[C@@H]2CC[C@]2(C)C(=O)CC[C@@H]12`, the growth was 103%. For `CC[C@H](C)[C@H](NC(=O)[C@H]1CCCCN1C)C(=O)N(C)[C@H](CC(=O)c1nc(C(=O)N[C@@H](Cc2ccccc2)C[C@H](C)C(=O)O)cs1)C(C)C`, the growth is 88%.

As for `COc1cccc(/C=C/[N+](=O)[O-])c1`, the growth was 87.6%. For `O=C1CC2(CC3(Cl)C(Cl)=C(Cl)C2(Cl)C3(Cl)Cl)C(=O)O1` (configuration not stated), the growth was 128%. `CC12CCC3C(CCC4=CC(=O)CCC43CF)C1CCC2=O` (configuration not stated): the growth is 118%.

Take `Nc1ccc(-c2nc3cc(F)ccc3[se]2)cc1F`: the growth was 42.3%.

(Values after PubChem BioAssay (NCI).)
